Only a selection was taken, and hits are over-represented in it overall.
HIV RNase H inh-1 – HIV-1 RT RNase H inhibitors, primary screen, biochemical, fluorescence; Gag-Pol polyprotein (Human immunodeficiency virus type 1 group M subtype B (isolate …; RT-RNase H RNA/DNA duplex cleavage; inhibition, % at 10 µM; 65,000 compounds, 1.9% hits; AID 565, 2006; in the data active = inhibition above about 50%
HIV RNase H inh-2 – HIV-1 RT RNase H inhibitors, retest, confirmation, biochemical. 1,000 compounds, 39% hits. Recombinant RT RNase H, fluorescent RNA/DNA duplex cleavage. shares compounds with HIV RNase H inh-1. inhibition, % at 10 µM; in the data active = inhibition above about 48%; inconclusive = no clear call, values can overlap the other calls
Of the large screens only hits and unclear results are named; the others gave an inactive call (follow-up assays come after a bar, where shown).

CCOc1cc(C2C(C(=O)OCC(C)C)=C(C)N=C3SCCC(=O)N32)ccc1OC(C)=O (centres undefined)	none
COc1ccc(N2CCN(Cc3cc(=O)oc4cc(C)c(Cl)c(C)c34)CC2)cc1	HIV RNase H inh-1 72 | HIV RNase H inh-2 68
CCOCCn1c(SCc2ccccc2)nc2c1c(=O)[nH]c(=O)n2C	none
COc1ccc(CN(CCCN2CCOCC2)S(=O)(=O)N(C)C)cc1OC	none
Cc1c(/C=N/n2cnnc2)c2ccccc2n1C	none
Nc1c(C(=O)N2CCOCC2)sc(=S)n1-c1ccccc1	HIV RNase H inh-1 95 | HIV RNase H inh-2 65
Cc1ccc(C)c(N2CCN(C(=O)c3ccc(Cn4c(=O)[nH]c5ccccc5c4=O)cc3)CC2)c1	none
CN1CCN(C2=C(Cl)C(=O)N(Cc3ccccc3)C2=O)CC1	none
Cc1cc(=O)n2nc(N3CCCC3C(=O)NCCCN3CCCCC3)sc2n1 (centres undefined)	none
COc1ccc(CCNC(=O)CCn2c(SCC#N)nc3ccccc3c2=O)cc1OC	none
O=C1c2ccccc2C(O)(Cc2ccccc2)N1c1ccc2c(c1)OCO2 (centres undefined)	none
Cc1nnc2sc(-c3cccc4ccccc34)nn12	none
CC(C)CCn1c(SCCc2ccccc2)nc2c1c(=O)[nH]c(=O)n2C	HIV RNase H inh-1 74 | HIV RNase H inh-2 inactive
CC(C)CN(C(=O)COC(=O)c1ccc2c(c1)NC(=O)CS2)C1CCS(=O)(=O)C1 (centres undefined)	HIV RNase H inh-1 77.0 | HIV RNase H inh-2 78.7
CC1CCN(S(=O)(=O)c2ccc(NC(=O)Cn3nnc(-c4ccccc4F)n3)cc2)CC1	HIV RNase H inh-1 69 | HIV RNase H inh-2 inactive
COc1ccc2[nH]c(=O)c(CN(CCCN(C)C)C(=O)Nc3ccc(F)cc3)cc2c1	none
O=C(O)C1C2C=CC(O2)C1C(=O)Nc1ccc(S(=O)(=O)Nc2ccccc2)cc1 (centres undefined)	HIV RNase H inh-1 58.0 | HIV RNase H inh-2 inactive
CCN(CC)S(=O)(=O)c1cccc2c(N(C)C)cccc12	none
COc1ccccc1N1CCN(C(c2cccs2)c2nnnn2C2CCCC2)CC1 (centres undefined)	none
Nc1nc(SCC(=O)N2CCCc3ccccc32)n(-c2ccccc2)n1	none
CC(=O)Nc1sc2c(c1CN1CCN(c3ccccn3)CC1)CCCC2	none
O=C(CCn1c(=O)sc2ccccc21)NCCN1CCOCC1	none
CC(=O)C(Sc1nc(-c2ccco2)nc2c1c(=O)n(C)c(=O)n2C)C(=O)N(C)C (centres undefined)	none
CCOc1ccc(C(=O)Nc2c(C(N)=O)oc3ccccc23)cc1	none
O=C1C(Cl)=C(N2CCCCC2)C(=O)N1c1ccccc1Cl	HIV RNase H inh-1 72 | HIV RNase H inh-2 inactive
CC(=O)Nc1ccc(Cl)cc1C(=O)O	none
Cc1cc(C)n(-c2ccc(C(=O)OCC(=O)c3ccc(Br)s3)cc2)n1	none
CC1(C)CC(=O)C(C=NCCN2CCN(CCc3ccccc3)CC2)=C(O)C1	none
CCC(=O)NC1(C(F)(F)F)C(=O)Nc2c1c(=O)[nH]c(=O)n2Cc1ccco1 (centres undefined)	none
COc1ccc(C2SCC(=O)Nc3c2c(=O)[nH]n3C2CCCCCC2)cc1OC (centres undefined)	none
O=C(NC1CCS(=O)(=O)C1)c1ccccc1C(=O)c1ccccc1 (centres undefined)	none
Cc1cc2nn(-c3cccc4ccccc34)nc2cc1N	HIV RNase H inh-1 67 | HIV RNase H inh-2 inactive
COc1ccc(-c2noc(CCC(=O)NCc3cccnc3)n2)cc1OC	none
O=C(Nc1ccc(N2CCCC2=O)cc1)c1cccc(F)c1	none
Cc1ccc(-n2c(N)c(C(=O)N3CCN(C)CC3)sc2=S)cc1	HIV RNase H inh-1 93 | HIV RNase H inh-2 63
C=C(C)CSc1nc2c(c(=O)[nH]c(=O)n2C)n1CCC(C)C	none
CCC(C)NC(=O)c1c(C)cc(=O)oc1C (centres undefined)	none
C=CCn1c(SCC(=C)C)nc2c1c(=O)[nH]c(=O)n2C	none
COc1ccc(OC)c(NC(=O)CSc2nnc(N)s2)c1	none
Clc1ccccc1-c1nn2c(-c3ccncc3)nnc2s1	HIV RNase H inh-1 87 | HIV RNase H inh-2 57
Clc1ccc(-c2nn3c(-c4ccccc4)nnc3s2)cc1	none
O=C(Nc1ccc(Oc2ccccc2)cc1)c1cnc2n(c1=O)CCS2	none
COc1cc(C(c2sc3nc(C)nn3c2O)N2CCc3ccccc3C2)cc(OC)c1OC (centres undefined)	none
N#CC1=C(N)n2c(s/c(=C\c3ccco3)c2=O)=C(C#N)C1c1ccco1 (centres undefined)	none
CCOC(=O)c1sc(=S)n(C)c1N	none
Cc1csc(NC(=O)c2c(O)c3cccc4c3n(c2=O)CCC4)n1	none
Cc1ccsc1C(C(=O)NC1CCCCC1)N(C(=O)c1csnn1)C1CC1 (centres undefined)	none
Cc1cc2nc(C)c(Cc3ccccc3)c(=O)n2[nH]1	none
Cc1c(NC(=O)c2cc(-c3ccc4c(c3)OCO4)on2)c(=O)n(-c2ccccc2)n1C	none
